Bioassay records: PubChem BioAssay, Broad Institute
CD40 NFkB inh – inhibitors of CD40-induced NF-kB signaling, primary screen, BL2 cells, luciferase reporter, single point | CD40L-induced, 4 h | inhibition, % at 10 µM | 0.94% of 83,000 active;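 active = mean inhibition of at least 50% with a set share of replicates also reaching that level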;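 also: 0% = neutral control wells and 100% = IKK inhibitor VII at 50 µM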
* hit, by the source's call; ! = a repeat was not active; [ ] = another dose, or the depositor's remark. The full list was thinned out, with hits kept by preference.

SMILES | CD40 NFkB inh
COc1ccc(C#Cc2ccc([C@@H]3[C@H]4CN(C(=O)c5ccncc5)CCCCN4[C@H]3CO)cc2)cc1 | -16[25 µM]
COc1ccc(C(=O)Nc2ccc3ccccc3n2)c(OC)c1OC | 51*
CC(=O)N1[C@H](C(=O)Nc2ccccc2)[C@@H](CO)[C@@H]2Cn3c(ccc(C4=CCCCC4)c3=O)[C@@H]21 | -2[25 µM]
N#C[C@H]1[C@H](c2ccc(C#Cc3ccccc3F)cc2)[C@H](CO)N1C(=O)C1CCC1 | -3
O=C(Nc1ccccc1N1CCOCC1)c1cnccn1 | 13
CC(=O)c1cccc(NC(=O)/C=C/c2ccc(S(=O)(=O)N3CCOCC3)cc2)c1 | 8
O=C(Nc1ccc(S(=O)(=O)N2CCCC2)cc1)c1cnccn1 | -3
CC(=O)C1CCC2C3CCC4CC(OC(=O)CCC(=O)O)CCC4(C)C3C(=O)CC12C (centres undefined) | 11
O=S(=O)(CCSc1ccccn1)c1nc2ccccc2s1 | 59*
O=C1NCCOCn2nncc2CC[C@@H]1Cc1ccccc1 | -1
C/C=C/c1ccc([C@@H]2[C@@H](CO)N(Cc3cccc(F)c3)C23CN(C(C)=O)C3)cc1 | 8[25 µM]
O=C(Cc1ccccn1)N1CC(=O)N2[C@H](CO)[C@H](c3ccc(C#CC4CCCC4)cc3)[C@@H]2C1 | -5
C[C@H]1CN([C@@H](C)CO)C(=O)c2cc(C#CCc3ccccc3)cnc2O[C@H]1CN(C)C(=O)C1CCOCC1 | 0[25 µM]
CC(C)COC(=O)N(C)C[C@@H]1OCc2ccccc2-c2c(n(C)c3ccccc23)C(=O)N([C@@H](C)CO)C[C@@H]1C | 9[25 µM]
OC[C@@H]1[C@H](c2ccc(-c3ccc(F)cc3)cc2)[C@@H]2CN(CCC(F)(F)F)CCCCN12 | -17[25 µM]
Fc1ccc(-c2nnc(Cc3nnc(-c4ccc(F)cc4)o3)o2)cc1 | 5
O=C(CN1C(=O)c2cccc([N+](=O)[O-])c2C1=O)OCC(=O)N1CCCCC1 | 61*
CC(C)(C)[S@@](=O)N1Cc2cc(C(=O)N[C@@H]3CCN(Cc4ccccc4)C3)nc(-c3cccc(-c4cncnc4)c3)c2[C@H]1CCO | -5
CC(=O)Oc1ccccc1C(=O)C=Cc1cccc([N+](=O)[O-])c1 | 89*
O=C(C1CC1)N1C[C@@H]2N[C@H](C1)C2c1ccc(-c2ccccc2F)cc1 (some centres undefined) | 83*!
CCCCCC(=O)N/N=C/c1ccc([N+](=O)[O-])o1 | 7
O=C(Nc1ccc(C(F)(F)F)cc1)N1C[C@@H]2N[C@H](C1)C2c1ccc(-c2ccccc2)cc1 (some centres undefined) | 70*!
C[C@H](CO)N1C[C@H](C)[C@@H](CN(C)Cc2cccc(F)c2)OCc2ccccc2-c2c(n(C)c3ccccc23)C1=O | 20
CN(C)C(=O)c1cccc(-c2ccc([C@@H]3[C@@H](C#N)N(C(=O)C4CCCC4)[C@H]3CO)cc2)c1 | -1
COc1ccccc1-c1ccc([C@@H]2[C@@H](CO)N3CCCCN(C(=O)NC4CCCC4)C[C@H]23)cc1 | 7[25 µM]
SMILES | CD40 NFkB inh
C[C@H](CO)N1C[C@H](C)[C@@H](CN(C)Cc2ccccc2)OCc2ccccc2-c2ccccc2C1=O | 7
C[C@H]1CN(C)C(=O)c2cccc(N)c2O[C@@H]1CN(C)C(=O)OC(C)(C)C | 0
COc1ccc(C[C@H]2CCn3nncc3COC[C@H](CC(C)C)NC2=O)cc1 | -5[25 µM]
O=C(CNC(=O)c1ccc(Br)cc1)N/N=C/c1ccc[nH]1 | 6
Nc1ccc2nc(N3CCOCC3)sc2c1 | -45
C[C@H]1CN([C@@H](C)CO)C(=O)c2c(c3ccccc3n2C)-c2ccccc2CO[C@H]1CN(C)C(=O)Nc1ccccc1C(F)(F)F | 59*[25 µM]
CC(=O)Nc1ccccc1OCC(=O)c1cc(C)n(Cc2cccs2)c1C | 14
O=C1CCN(Cc2ccc(Cl)cc2Cl)C(=O)N1 | 6
C[C@@H](NC(=O)[C@@H]1[C@@H](CO)[C@@H]2Cn3c(ccc(-c4ccccc4)c3=O)[C@@H]2N1C)c1ccccc1 | -4[25 µM]
O=C(c1ccccc1)N1CCN(C(=O)N2CCOCC2)CC1 | 8
CCCCC(=O)Nc1ccc(Cl)cc1F | -11
C[n+]1c(-c2ccccc2)cc2c(=Cc3ccccc3)c3ccccc3n21 | 93*
CN(C)c1ncnc(N(C)C)c1[N+](=O)[O-] | -1
O=C(COc1ccc2c(c1)CCC2)Nc1ccccn1 | 90*
O=C(C[C@@H]1C[C@H]2c3cc(NC(=O)c4ccc5c(c4)OCO5)ccc3O[C@H]2[C@H](CO)O1)NC1CCCCC1 | 31[25 µM]
C/C=C/c1cccc(-c2nc(C(=O)NC3Cc4ccccc4C3)cc3c2[C@H](CCO)N(C(C)=O)C3)c1 | 13[25 µM]
CC(=O)Nc1ccc2c(c1)Cc1ccc(Cl)cc1-2 | -51
CN(C)CCCN1c2ccccc2Sc2ccc(Cl)cc21 | -40
O=CNc1cc(-c2ccccc2)cn2c(-c3ccc(F)c(Cl)c3)cnc12 | -23
CC(C)(C)c1cc(/C=C(\C#N)C(N)=S)cc(C(C)(C)C)c1O | 56*[25 µM]
N#C[C@@H]1[C@@H](c2ccc(C#Cc3ccccc3F)cc2)[C@@H](CO)N1C(=O)C1CCCC1 | -21
COc1cccc(C#Cc2ccc([C@H]3[C@@H](C#N)N(C(=O)c4ccccn4)[C@@H]3CO)cc2)c1 | 53*[25 µM]
CN1c2ccc(-c3ccccc3F)cc2[C@H]2[C@H](CCN2C(=O)c2ccccn2)[C@@H]1CO | -38[25 µM]
Cc1cccc(OCC(=O)OC(C)C(=O)Nc2ccc(Cl)cn2)c1 (centres undefined) | 8
CCCCCCCCNc1ncnc2ccccc12 | 10
SMILES | CD40 NFkB inh
CC(=O)Nc1ccc2c(c1)CC(=O)N(C)C[C@@H](C)[C@@H](CN(C)C(=O)NC(C)C)O2 | 5
CC(C)[C@H]1COCn2nncc2CC[C@H](Cc2ccc(Cl)cc2)C(=O)N1 | 24[25 µM]
Cc1ccc(-c2ccc3c(c2)O[C@@H](CN(C)Cc2cncnc2)[C@@H](C)CN([C@@H](C)CO)S3(=O)=O)cc1 | 4[25 µM]
CCOc1ccc(OCc2cccc(C(=O)N3CCOCC3)c2)cc1 | 90*
CCN1CCN(C(=O)c2ccc(-c3nc4ccccc4s3)s2)CC1 | -45
Cn1c(SCc2nc3ccccc3n2CCO)nc2ccccc21 | 9
O=C(Cc1ccncc1)NCC[C@@H]1CC[C@@H](NC(=O)C2CCCC2)[C@@H](CO)O1 | 5
CCNC(=O)[C@@H]1[C@@H](CO)[C@@H]2Cn3c(ccc(-c4ccncc4)c3=O)[C@@H]2N1Cc1ccc2c(c1)OCO2 | -5[25 µM]
CC(=O)N1[C@@H](CO)[C@H](c2ccc(-c3cccc(F)c3)cc2)[C@@H]1CNC(=O)C1CC1 | 3
C[C@@H]1CN([C@H](C)CO)C(=O)c2c(c3ccccc3n2C)-c2ccccc2CO[C@H]1CN(C)Cc1ccc(C(F)(F)F)cc1 | 16
O=C(Nc1ccccn1)c1ccc(S(=O)(=O)N2CCCC2)cc1 | -57
CC(=NNc1nc2ccccc2s1)c1ccncn1 | 63*
O=C(C1CCOCC1)N1CC(=O)N2[C@H](CO)[C@H](c3ccc(C#CC4CCCC4)cc3)[C@@H]2C1 | -2
CCNC(=O)[C@H]1[C@H](CO)[C@H]2Cn3c(ccc(-c4cccnc4)c3=O)[C@@H]1N2Cc1ccccc1 | -7[25 µM]
C[C@@H]1CN([C@@H](C)CO)C(=O)Cc2cc(NC(=O)Nc3ccc(C(F)(F)F)cc3)ccc2O[C@H]1CN(C)Cc1ccc2c(c1)OCO2 | 5
CN1C(=O)c2cc(NC(=O)C3CC3)ccc2OC[C@@H]2O[C@H](CC(=O)NCCc3ccncc3)CC[C@@H]21 | 5
N#C[C@@H]1[C@H](c2ccc(C#Cc3ccc(F)cc3)cc2)[C@@H](CO)N1C(=O)C1CCCC1 | 87*
